FadD28 binding: blocks FadD28 binding to the bisubstrate probe | fluorescence polarization | inhibition, % at 12.5 µM | actives 0.22% (n = 360,000); in the data active means inhibition above about 8.5%, passing the limit was not always enough
BioA inh: BioA (M. tuberculosis) enzyme inhibition. inhibition, % at 9.99 µM. purified M. tuberculosis BioA enzyme, plate reader. actives 0.096% (n = 360,000); in the data active means inhibition above about 40%
SARS 3CLpro inh: SARS-CoV 3CLpro protease inhibition; actives 0.14% (n = 290,000); recombinant SARS-CoV 3CLpro, quenched FRET peptide cleavage; AID 1706; inhibition, % at 6 µM; P0C6X7; in the data active means inhibition above about 12%
Mtb FBA inh: inhibits M. tuberculosis FBA enzyme; AID 588726; inhibition, % at 1 µM; actives 2.3% (n = 360,000); purified M. tuberculosis FBA, fluorescence read-out;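 further: 0% = vehicle and 100% = reference inhibitor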
Target sequence (P9WQA3 whole entry, looked up): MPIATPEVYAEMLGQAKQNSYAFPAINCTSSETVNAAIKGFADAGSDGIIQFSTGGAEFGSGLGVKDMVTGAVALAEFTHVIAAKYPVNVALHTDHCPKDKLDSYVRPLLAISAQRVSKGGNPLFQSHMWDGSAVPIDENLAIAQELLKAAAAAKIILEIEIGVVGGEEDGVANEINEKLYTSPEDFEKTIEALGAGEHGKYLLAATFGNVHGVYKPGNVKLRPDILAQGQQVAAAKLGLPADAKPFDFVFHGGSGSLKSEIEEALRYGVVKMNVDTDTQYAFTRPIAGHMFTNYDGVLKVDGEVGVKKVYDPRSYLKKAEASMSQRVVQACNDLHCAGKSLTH
GDH-TPI counter-1: counter-screen for M. tuberculosis FBA inhibitors: GDH-TPI coupled enzymes; GDH-TPI coupled enzyme counterscreen, NADH absorbance; inhibition, % at 4.8 µM; actives 1.2% (n = 360,000); AID 588335; in the data active means inhibition above about 30%;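 further: 0% = DMSO wells and 100% = wells lacking the enzyme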
Mtb FBA confirm: confirmation of M. tuberculosis fructose-bisphosphate aldolase inhibitors. shares compounds with Mtb FBA inh. inhibition, % at 1 µM. AID 651616. purified M. tuberculosis FBA, fluorescence read-out. actives 78% (n = 5,600);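 further: 0% = vehicle wells and 100% = reference inhibitor wells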
GDH-TPI counter-2: counter-screen for M. tuberculosis FBA inhibitors: GDH-TPI coupled enzyme inhibition; inhibition, % at 1 µM; shares compounds with Mtb FBA inh; GDH-TPI coupled enzyme counterscreen, fluorescence; actives 81% (n = 5,600); in the data active means inhibition above about 10%
Active calls of the source: *; nt = no result given; + = active, no number; ! = repeats disagree. An excerpt weighted towards active compounds, which were near 3.1% of everything screened. Unless noted, no stated cut-off is given here; in the data, active means inhibition above about 27%; inactive means the rest.

SMILES | FadD28 binding | BioA inh | SARS 3CLpro inh | Mtb FBA inh | GDH-TPI counter-1 | Mtb FBA confirm | GDH-TPI counter-2
CN(C)CCCN(Cc1cc2cc3c(cc2[nH]c1=O)OCO3)C(=S)NCc1ccco1 | -5 | 1 | 0 | 27* | 8 | + | +
Cc1ccc(N/C=C(/C#N)c2ccsc2)cc1 | -2 | 0 | -1 | -2 | 22 | nt | nt
CO[C@H]1CC[C@@H]2CCN(C)C(=O)CCCN(C)C(=O)c3cccc(C#N)c3OC[C@@H]1O2 | nt | -2 | nt | nt | nt | nt | nt
C[C@@H]1CN([C@H](C)CO)C(=O)c2cc(NC(=O)NC3CCCCC3)ccc2O[C@@H](C)CCCCO[C@H]1CN(C)Cc1ccc(C(F)(F)F)cc1 | nt | -2 | nt | nt | nt | nt | nt
CCNC(=O)C[C@@H]1CC[C@@H]2[C@H](COc3ccc(NC(=O)Nc4ccccc4F)cc3C(=O)N2C)O1 | nt | 1 | nt | nt | nt | nt | nt
C[C@@H]1CN([C@H](C)CO)C(=O)c2cc(NC(=O)Cc3cn(C)c4ccccc34)ccc2O[C@@H]1CN(C)Cc1ccncc1 | nt | 1 | nt | nt | nt | nt | nt
COCC#Cc1ccc2c(c1)O[C@@H](CN(C)CC1CCOCC1)[C@@H](C)CN([C@@H](C)CO)S2(=O)=O | nt | -1 | nt | nt | nt | nt | nt
C[C@@H]1CN([C@H](C)CO)C(=O)c2cccc(NS(=O)(=O)c3ccc(F)cc3)c2O[C@@H]1CN(C)C(=O)Nc1cccc2ccccc12 | nt | -1 | nt | nt | nt | nt | nt
N=c1c(C(=O)NCCN2CCOCC2)cc2c(=O)n3ccccc3nc2n1CCCN1CCOCC1 | -1 | -2 | 0 | 88* | 11 | 156* | 117*
COc1ccc(-c2nc3ncnn3cc2C)cc1F | 0 | 14 | 6 | 73* | -4 | + | +
COc1ccc([C@H]2C=C(C(=O)N3CCN(Cc4ccc5c(c4)OCO5)CC3)O[C@@H](OCc3ccc(CO)cc3)C2)cc1 | nt | 5 | nt | nt | nt | nt | nt
CN(C)CCNC(=O)c1cccn(Cc2cc(C(F)(F)F)cc(C(F)(F)F)c2)c1=O | -2 | nt | 4 | 61* | 12 | 2 | -2
COc1ccc(-c2coc3cc(OC(=O)N4CCOCC4)ccc3c2=O)cc1 | -1 | -2 | 0 | 0 | 2 | nt | nt
O=C(N[C@H]1CC[C@@H](CCn2cc(Cc3ccccc3)nn2)O[C@H]1CO)c1ccccn1 | nt | 0 | nt | nt | nt | nt | nt
Clc1ccc(C[n+]2c(-c3ccccc3)cc(-c3ccccc3)cc2-c2ccccc2)cc1 | -4 | 31 | nt | 38* | 15 | 22 | 13*
CN(C)c1ccc(-c2ccnc3c2CC(C)(C(=O)NCC2CC2)O3)cc1 (configuration not stated) | 0 | -1 | nt | 35* | 25 | + | 164*
Cc1cc(OCC(=O)NCCCN2CCOCC2)c2c(C)cc(=O)oc2c1 | -3 | -2 | 0 | 61* | 5 | 138* | 142*
CCOC(=O)N1CCN(C(=O)COC(=O)c2ccccc2NCCO)CC1 | -1 | nt | nt | 107* | 9 | 77* | 78*
O=C(c1cc2cc(F)ccc2[nH]1)N1CCN(Cc2ccc3c(c2)OCO3)CC1 | -2 | -2 | 1 | -3 | 13 | nt | nt
Cc1c(OC(C)C(=O)NCc2cccnc2)ccc2c3c(c(=O)oc12)CCCC3 (configuration not stated) | -5 | 17 | 0 | 61* | 7 | + | +
CCCCSc1nc2c([nH]1)c(=S)n(C)c(=O)n2C | -1 | nt | nt | -1 | 28 | nt | nt
CCOC(=O)N/N=C/c1ccc(F)cc1F | -4 | nt | 3 | 1 | 5 | nt | nt
COc1cc2c(C#N)c(N3CCN(C)CC3)nc(N)c2c(N)n1 | 2 | 2 | 0 | 81* | 14 | + | +
O=C1CC2(CCN(C(=O)COc3ccccc3)CC2)Oc2ccccc21 | -4 | 8 | nt | 7 | 8 | nt | nt
CCOC(=O)c1cc(-c2ccc(OC(F)F)cc2)nc2nc(SC)[nH]c(=O)c12 | -7 | nt | 0 | 72* | 29 | 101* | 88*
SMILES | FadD28 binding | BioA inh | SARS 3CLpro inh | Mtb FBA inh | GDH-TPI counter-1 | Mtb FBA confirm | GDH-TPI counter-2
COc1ccc2ccc(=O)oc2c1CC(O)C(C)(C)O (configuration not stated) | -2 | 0 | nt | 66* | 14 | 4 | -5
CC1(C)CC(=O)C(C=Nc2ccc(O)c(N=CC3=C(O)CC(C)(C)CC3=O)c2)=C(O)C1 | -3 | nt | 0 | -4 | 19 | nt | nt
CC(C)OCCCNC(=O)c1cc(-c2cccs2)nc2ccccc12 | -4 | -2 | -4 | 93* | 17 | 88* | 83*
CNc1ccc(-c2cc(OC)ccc2OC)cn1 | -3 | 0 | nt | 98* | 9 | + | 155*
COc1cc(OC)cc(-c2c(-c3ccc(F)cc3)c3cc(-c4ccc5[nH]ccc5c4)ccc3n2C)c1 | -3 | -1 | nt | 49* | 25 | -4 | -5
O=C(O)c1cc2ccc(O)cc2oc1=O | -1 | nt | nt | nt | 17 | nt | nt
